Screening results: PubChem BioAssay, The Scripps Research Institute Molecular Screening Center
Compounds with a hit are over-represented: about 2% of the library has one in this group of screens.
CHRM4 agonist: agonists of human muscarinic M4 receptor (CHRM4). P08173. CHO-K1 hM4/Gqi5, Fluo-8 calcium fluorescence; vehicle 0%, full acetylcholine response 100%. activation, % at 3 µM. 0.14% of 360,000 active;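 active = activation above the run mean over all test wells plus 3 SD, cut at about 32% in these data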;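 also: peak over basal fluorescence ratio per well then scaled between controls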
Target sequence (P08173 whole entry, looked up): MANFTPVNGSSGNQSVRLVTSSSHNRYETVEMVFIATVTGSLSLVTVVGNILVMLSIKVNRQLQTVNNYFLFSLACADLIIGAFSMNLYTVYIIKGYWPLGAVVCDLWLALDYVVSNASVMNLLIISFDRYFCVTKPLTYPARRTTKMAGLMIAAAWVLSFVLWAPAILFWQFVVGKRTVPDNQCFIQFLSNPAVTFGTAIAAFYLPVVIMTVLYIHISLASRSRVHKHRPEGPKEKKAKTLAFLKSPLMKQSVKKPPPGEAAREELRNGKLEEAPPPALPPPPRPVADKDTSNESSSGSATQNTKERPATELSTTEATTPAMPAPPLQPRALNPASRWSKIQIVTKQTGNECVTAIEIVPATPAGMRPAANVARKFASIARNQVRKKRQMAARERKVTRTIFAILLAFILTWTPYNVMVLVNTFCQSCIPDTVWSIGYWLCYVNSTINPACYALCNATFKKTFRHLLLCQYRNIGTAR
M4 PAM: positive allosteric modulators of human muscarinic M4 receptor; activation, % at 3 µM; AID 624126; 0.4% of 360,000 active; P08173; CHO-K1 hM4/Gqi5, Fluo-8 calcium fluorescence, ACh EC20; 0% = ACh EC20, 100% = maximal ACh;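 active = activation above its plate's cutoff, the mean activation of sample wells plus 3 SD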
M1 ag parental: nonselective activator or artifact in parental CHO-K1 cells; activation, % at 3 µM; Fluo-8 calcium fluorescence; scaled to maximal ATP response, vehicle zero; 0.48% of 360,000 active; in the data active = activation above about 15%;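 also: untransfected CHO-K1 host cells lacking M1 receptor as counterscreen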
M1 PAM parental: nonselective activator or artifact in parental CHO-K1 calcium assay; ATP EC20, Fluo-8 calcium fluorescence; 0% at ATP EC20, 100% at ATP max; activation, % at 3 µM; 0.02% of 360,000 active;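 active = activation above the run cutoff, the mean activation of all test compounds plus 3 SD, cut at about 40% in these data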;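 also: peak over basal fluorescence ratio in a 140 s read after ATP addition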
CHO-K1 Ca antag: nonselective inhibitor or artifact in parental CHO-K1 cells; ATP-induced calcium, Fluo-8 fluorescence; inhibition, % at 3 µM; 0.6% of 360,000 active;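 active = inhibition above a per-plate cutoff, the plate's mean sample inhibition plus 3 SD, cut at about 24% in these data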
CHRM4 antagonist: antagonists of human muscarinic M4 receptor (CHRM4); 0.73% of 360,000 active; CHO-hM4 cells, ACh EC80, Fluo-8 calcium fluorescence; AID 624125; inhibition, % at 3 µM;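 active = inhibition above its plate's cutoff, the mean inhibition of sample wells plus 3 SD, cut at about 27% in these data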
Hits are given with their value; . = inactive.

SMILES	CHRM4 agonist	M4 PAM	M1 ag parental	M1 PAM parental	CHO-K1 Ca antag	CHRM4 antagonist
Cc1cccc(C)c1-n1nnnc1C(C1CC1)N1CCC2(CC1)C(=O)NCN2c1ccccc1 (stereo unspecified)	.	.	.	.	.	.
Cc1c2ccncc2c(C)c2c1[nH]c1ccccc12	.	.	.	.	.	.
O=c1[nH]c2ccccc2n1C1CCN(C(CCc2ccccc2)c2nnnn2C2CCCC2)CC1 (stereo unspecified)	.	.	.	.	.	.
CC(C)(C)c1cc(C=C(C#N)C#N)cc(C(C)(C)C)c1O	.	.	.	.	31	.
O=C1NC(=O)C(CCc2ccncc2)(CCc2ccncc2)C(=O)N1CCc1ccccc1	.	.	17	.	.	.
O=C1C2CCN(CC2)[C@@H]1Cc1ccc2ccccc2c1O	.	.	.	.	.	47
CN1C(=O)C(Cc2cccc3ccccc23)C(=O)N(C)C1=O	.	.	.	.	.	.
COC(=O)NC(=C(Cl)Cl)P(=O)(c1ccccc1)c1ccccc1	.	31	.	.	.	.
Clc1ccc(CCNCc2ccncc2)c(Cl)c1	.	.	16	.	.	.
O=C1NC(=O)N(c2ccc3c(c2)OCO3)C(=O)/C1=C\c1ccc(N2CCCCC2)o1	.	.	.	.	25	.
c1cc2c(cc1CCNC1C3CC4CC(C3)CC1C4)OCO2 (stereo unspecified)	.	.	.	.	.	.
C[C@]12CCC3C(CC[C@H]4C[C@@H](O)CC[C@]34C)C1CC[C@@H]2N (stereo partly specified)	.	.	19	.	.	.
Cc1ccc(C(O)(c2ccc(C)c(C)c2)C2CN3CCC2CC3)cc1C (stereo unspecified)	.	.	.	.	.	.
C[C@]12CCC3C(CC[C@@H]4C[C@@H](O)CC[C@]34C)C1CC[C@@H]2O (stereo partly specified)	.	.	.	.	.	.
Nc1ccc2nonc2c1[N+](=O)[O-]	.	.	17	.	.	.
COC(=O)[C@@H]1[C@@H](C(=O)OC)C2(c3ccccc3-c3ccccc32)N(c2ccc(Cl)cc2)N1C#N	.	.	.	.	26	.
CN(C)c1ccc(C=C(C#N)C#N)cc1	.	.	.	.	.	.
CC/C(=N\N1CCCCCC1)c1c(O)n(-c2ccccc2C)c(=O)[nH]c1=O	.	.	.	.	.	.
CC1CCC(NCCc2ccc3c(c2)OCO3)CC1 (stereo unspecified)	.	.	.	.	.	32
Oc1ccc(CCNCc2cc3c(cc2Br)OCO3)cc1	.	.	.	.	.	.
CN1CCN(CCC(C#N)(c2ccccc2)c2ccccc2)CC1	.	.	.	.	.	40
O=C1NC(=O)C2(CCCC2)C(=O)N1	.	.	.	.	.	.
COc1ccc(CNCCc2c(C)[nH]c3ccc(OC(F)(F)F)cc23)c(OC)c1	40	.	37	.	33	29
COC(=O)C1=C(C(=O)OC)C2OC1c1cc3ccccc3cc12	.	.	.	.	.	96
c1ccc2c(c1)[nH]c1cnccc12	.	.	.	.	25	.
SMILES	CHRM4 agonist	M4 PAM	M1 ag parental	M1 PAM parental	CHO-K1 Ca antag	CHRM4 antagonist
CCCCn1nnnc1C(CC)N1CCC2(CC1)C(=O)NCN2c1ccccc1 (stereo unspecified)	.	.	.	.	.	.
Cn1nnc(CC[N+](C)(C)C)n1	.	.	15	.	.	.
Cc1ccc(OC(F)F)c(N2C(=O)C3C4CCC(O4)C3C2=O)c1 (stereo unspecified)	.	.	.	.	.	.
C[N+]12CCC(CC1)C(C(O)(c1cccc(Cl)c1)c1cccc(Cl)c1)C2 (stereo unspecified)	.	.	.	.	.	87
CC[N+]12CCC(CC1)C(C(O)(c1ccccc1)c1ccccc1)C2 (stereo unspecified)	.	.	.	.	.	72
CCN(CC)CCCOC(=O)C(OC(C)C)(c1ccccc1)c1ccccc1	.	.	.	.	.	83
CC(=O)O/C(=C1\CC2C3CC=C4CC(OC(C)=O)CCC4(C)C3CCC2(C)C1=O)C(F)(F)F (stereo unspecified)	.	.	.	.	.	.
Nc1c(C(=O)NCCc2ccccc2)c2nc3ccccc3nc2n1CCN1CCOCC1	.	.	.	.	.	.
CCOC(C(=O)OCCCN(CC)CC)(c1ccccc1)c1ccccc1	.	.	.	.	.	.
CN1CCCC(C(O)(c2ccccc2)c2ccccc2)C1 (stereo unspecified)	.	.	.	.	.	.
N#CC1c2ccccc2-n2nncc2CN1C(=O)CCc1ccccc1 (stereo unspecified)	.	.	.	.	.	.
N#CC1c2ccccc2-n2nncc2CN1Cc1cc(Cl)cc(Cl)c1 (stereo unspecified)	.	.	.	.	.	.
COC(=O)C1=C(c2ccc(C(C)=O)cc2)C[C@@H]2CC[C@H]1N2C(=O)N1CCC(O)CC1	.	.	.	.	.	.
COC(=O)C1=C(c2cc3ccccc3o2)C[C@@H]2CC[C@H]1N2C(=O)NCc1cccc2ccccc12	.	.	.	.	.	.
CN(c1ccc(O)cc1)c1ccc([N+](=O)[O-])c2nonc12	.	.	.	.	.	.
CCc1ccc(-n2c(O)c(C(C)=O)c(=O)[nH]c2=O)cc1 (tested in a mixture with another compound)	.	.	.	.	.	.
CCC(=NCc1ccco1)c1c(O)n(-c2ccccc2)c(=O)[nH]c1=O	.	.	.	.	29	.
CN1[C@@H]2CC[C@H]1CC(OC1c3ccccc3CCc3ccccc31)C2 (stereo partly specified)	.	.	.	.	.	100
Nc1c(C(=O)NCCN2CCOCC2)c2nc3ccccc3nc2n1Cc1ccccc1	.	.	16	.	.	.
